# Assay results reported in PubChem BioAssay (NCATS).
# Inconclusive results are not listed. Unmarked numbers belong to inactive results. Active and inactive are the calls of the source. Calls follow the shape of the dose curve; as a rule, active = well fitted inhibition curve with a large enough effect; inconclusive = small, poorly fitted or top-dose-only effect; inactive = flat fitted curve, though single readings scatter.
# Test system: W2
# Assay: qHTS profiling for inhibitors of Plasmodium falciparum proliferation (AID 504749);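 also: 0% = DMSO vehicle and full inhibition = artemisinin control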
# Conditions: P. falciparum in erythrocytes, SYBR Green DNA, 72 h; series mostly up to 28.7 µM
# Procedure, shortened: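 Each compound contacts P. falciparum-infected red blood cells for 72 h at 37 C; lysis buffer (Tris, EDTA, saponin, Triton X, SYBR Green I) is added and fluorescence measured next morning; values normalized to controls.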
# Also: nearly all actives have a fitted effect of over 60% in size.
row,Structure (SMILES),Potency
1,CC(=O)Nc1ccccc1,inactive
2,O=C(/C=C/c1ccccc1)OCc1ccccc1,inactive
3,c1ccc2[nH]ccc2c1,inactive
4,NC(N)=NS(=O)(=O)c1ccc(N)cc1,inactive
5,Cc1ccc(S(=O)(=O)NC(=O)NC2CCCCC2)cc1,inactive
6,Cc1c(NC(C)C)c(=O)n(-c2ccccc2)n1C,inactive
7,CCCCCC(N)=O,inactive
8,Cn1c(=O)c2c(ncn2CCO)n(C)c1=O,inactive
9,O=C(NCCCN1CCOCC1)c1ccc(Cl)cc1,inactive
10,COc1ccccc1OC(=O)Oc1ccccc1OC,inactive
11,OCc1ccc(Cl)cc1Cl,inactive
12,CC(=O)Nc1cccc(O)c1,inactive
13,Cc1c(N(C)C)c(=O)n(-c2ccccc2)n1C,inactive
14,COC(=O)c1cccnc1,inactive
15,CCN(CC)CC1CCCCN1CC(=O)N1c2ccccc2C(=O)Nc2cccnc21 (configuration not stated),inactive
16,Cc1cccc(Nc2ccccc2C(=O)O)c1C,inactive
17,CCc1nnc(NS(=O)(=O)c2ccc(N)cc2)s1,inactive
18,Cc1c(C(=O)NCCO)[n+](=O)c2ccccc2n1[O-],inactive
19,Nc1ncnc2c1ncn2[C@@H]1O[C@H](COP(=O)(O)O)[C@@H](O)[C@H]1O,inactive
20,CC1CCc2cc(F)cc3c(=O)c(C(=O)O)cn1c23 (configuration not stated),inactive
21,O=C(O)Cc1ccc(CCNS(=O)(=O)c2ccc(Cl)cc2)cc1,inactive
22,O=c1[nH]c(=O)c2ccccc2o1,inactive
23,O=C(O)c1ccccc1OP(=O)(O)O,inactive
24,O=S1(=O)OC(c2ccc(O)cc2)(c2ccc(O)cc2)c2ccccc21,inactive
25,COc1ccc(C(=O)N2CCN(CC(=O)N3CCOCC3)CC2)cc1,inactive
26,CN1CCN(C(=O)C2CCCCC2)CC1,inactive

# Test system: CRL-7250
# Assay: Cytotoxic Profiling of Annotated Libraries Using Quantitative High-Throughput Screening (AID 1296008); as to max response: % is scaled to controls: 0 for no effect and ±100 for the full control effect
# Conditions: Five cell lines viability, CellTiter-Glo ATP luminescence, 48-72 h; hits give low values
# Procedure, shortened: (§1)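 Cells exposed to compounds for 48 or 72 hr at 37 degrees Celsius. Viability read as ATP-coupled luminescence with CellTiter-Glo after 10 min at room temperature.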
Structure (SMILES),max response [%],outcome
CC(=O)Nc1ccccc1,2.87,
O=C(/C=C/c1ccccc1)OCc1ccccc1,1.75,
c1ccc2[nH]ccc2c1,4.59,
NC(N)=NS(=O)(=O)c1ccc(N)cc1,,inactive
Cc1ccc(S(=O)(=O)NC(=O)NC2CCCCC2)cc1,,inactive
C[C@H]1COc2c(C3(N)CC3)c(F)cc3c(=O)c(C(=O)O)cn1c23,2.54,
Cc1c(NC(C)C)c(=O)n(-c2ccccc2)n1C,,inactive
CCCCCC(N)=O,,inactive
Cn1c(=O)c2c(ncn2CCO)n(C)c1=O,-4.29,
CC(C)c1cc2c(cc1S(=O)(=O)O)[C@@]1(C)CCC[C@@](C)(C(=O)O)[C@@H]1CC2,-2.14,
O=C(NCCCN1CCOCC1)c1ccc(Cl)cc1,-10.4,
COc1ccccc1OC(=O)Oc1ccccc1OC,,inactive
OCc1ccc(Cl)cc1Cl,,inactive
CC(=O)Nc1cccc(O)c1,-4.66,
FC(F)(F)C(Cl)Br (configuration not stated),3.98,
Cc1c(N(C)C)c(=O)n(-c2ccccc2)n1C,,inactive
COC(=O)c1cccnc1,-1.99,
CCN(CC)CC1CCCCN1CC(=O)N1c2ccccc2C(=O)Nc2cccnc21 (configuration not stated),-4.06,
Cc1cccc(Nc2ccccc2C(=O)O)c1C,0.921,

Structure (SMILES),max response [%],outcome
COc1ccccc1Oc1c(NS(=O)(=O)c2ccc(C(C)(C)C)cc2)nc(-c2ncccn2)nc1OCCO,-3.53,
CCc1nnc(NS(=O)(=O)c2ccc(N)cc2)s1,4.08,
Cc1c(C(=O)NCCO)[n+](=O)c2ccccc2n1[O-],,inactive
O=C1c2cccc(O)c2C(=O)c2c(O)cccc21,-1.24,
CCCCCCCC(=O)OCC(COC(=O)CCCCCCC)OC(=O)CCCCCCC,-3.96,
O=C1C(c2[nH]c3ccccc3c2O)=Nc2ccccc21,1.26,
NNC(=O)CP(=O)(c1ccccc1)c1ccccc1,-0.948,
Nc1ncnc2c1ncn2[C@@H]1O[C@H](COP(=O)(O)O)[C@@H](O)[C@H]1O,,inactive
CC1CCc2cc(F)cc3c(=O)c(C(=O)O)cn1c23 (configuration not stated),,inactive
O=C(O)c1cc(=O)c2ccccc2o1,2.58,
C=CCSCC1Nc2cc(Cl)c(S(N)(=O)=O)cc2S(=O)(=O)N1 (configuration not stated),-2.06,
O=C(O)Cc1ccc(CCNS(=O)(=O)c2ccc(Cl)cc2)cc1,2.04,
CC[N+](CC)(CC(=O)Nc1c(C)cccc1C)Cc1ccccc1,-0.938,
O=c1[nH]c(=O)c2ccccc2o1,,inactive
O=C(O)c1ccccc1OP(=O)(O)O,3.34,
O=S1(=O)OC(c2ccc(O)cc2)(c2ccc(O)cc2)c2ccccc21,,inactive
COc1ccc(C(=O)N2CCN(CC(=O)N3CCOCC3)CC2)cc1,3.53,
OCC(O)CS (configuration not stated),-11.9,
CN1CCN(C(=O)C2CCCCC2)CC1,,inactive

# Test system: HEK293
# Assay: as above
# Conditions: Five cell lines viability, CellTiter-Glo ATP luminescence, 48-72 h; hits give low values
# Procedure, shortened: as §1
Structure (SMILES),max response [%],outcome
CC(=O)Nc1ccccc1,-7.78,
O=C(/C=C/c1ccccc1)OCc1ccccc1,-4.12,
c1ccc2[nH]ccc2c1,-5.55,
NC(N)=NS(=O)(=O)c1ccc(N)cc1,-6.28,
Cc1ccc(S(=O)(=O)NC(=O)NC2CCCCC2)cc1,2.4,
C[C@H]1COc2c(C3(N)CC3)c(F)cc3c(=O)c(C(=O)O)cn1c23,4.33,
Cc1c(NC(C)C)c(=O)n(-c2ccccc2)n1C,-10.6,
CCCCCC(N)=O,-2.09,
Cn1c(=O)c2c(ncn2CCO)n(C)c1=O,-4.8,
CC(C)c1cc2c(cc1S(=O)(=O)O)[C@@]1(C)CCC[C@@](C)(C(=O)O)[C@@H]1CC2,0.927,
O=C(NCCCN1CCOCC1)c1ccc(Cl)cc1,1.26,
COc1ccccc1OC(=O)Oc1ccccc1OC,-4.48,
OCc1ccc(Cl)cc1Cl,-6.19,
CC(=O)Nc1cccc(O)c1,4.09,
FC(F)(F)C(Cl)Br (configuration not stated),0.482,
Cc1c(N(C)C)c(=O)n(-c2ccccc2)n1C,-3.5,
COC(=O)c1cccnc1,,inactive
CCN(CC)CC1CCCCN1CC(=O)N1c2ccccc2C(=O)Nc2cccnc21 (configuration not stated),4.03,
Cc1cccc(Nc2ccccc2C(=O)O)c1C,-1.57,

Structure (SMILES),max response [%],outcome
COc1ccccc1Oc1c(NS(=O)(=O)c2ccc(C(C)(C)C)cc2)nc(-c2ncccn2)nc1OCCO,-4.43,
CCc1nnc(NS(=O)(=O)c2ccc(N)cc2)s1,-0.578,
Cc1c(C(=O)NCCO)[n+](=O)c2ccccc2n1[O-],0.33,
O=C1c2cccc(O)c2C(=O)c2c(O)cccc21,-0.119,
CCCCCCCC(=O)OCC(COC(=O)CCCCCCC)OC(=O)CCCCCCC,1.52,
O=C1C(c2[nH]c3ccccc3c2O)=Nc2ccccc21,,inactive
NNC(=O)CP(=O)(c1ccccc1)c1ccccc1,0.687,
Nc1ncnc2c1ncn2[C@@H]1O[C@H](COP(=O)(O)O)[C@@H](O)[C@H]1O,,inactive
CC1CCc2cc(F)cc3c(=O)c(C(=O)O)cn1c23 (configuration not stated),-3.78,
O=C(O)c1cc(=O)c2ccccc2o1,-0.978,
C=CCSCC1Nc2cc(Cl)c(S(N)(=O)=O)cc2S(=O)(=O)N1 (configuration not stated),2.45,
O=C(O)Cc1ccc(CCNS(=O)(=O)c2ccc(Cl)cc2)cc1,-7.16,
CC[N+](CC)(CC(=O)Nc1c(C)cccc1C)Cc1ccccc1,3.4,
O=c1[nH]c(=O)c2ccccc2o1,1.22,
O=C(O)c1ccccc1OP(=O)(O)O,2.49,
O=S1(=O)OC(c2ccc(O)cc2)(c2ccc(O)cc2)c2ccccc21,-9.72,
COc1ccc(C(=O)N2CCN(CC(=O)N3CCOCC3)CC2)cc1,4.6,
OCC(O)CS (configuration not stated),3.48,
CN1CCN(C(=O)C2CCCCC2)CC1,-2.32,
